The record followed here is ChEMBL document CHEMBL4513216, “Probing the Open Global Health Chemical Diversity Library for Multistage-Active Starting Points for Next-Generation Antimalarials” (ACS Infect Dis, 2020).

The whole screen tested about 69,000 compounds, of which about 8,600 (12%) showed an effect of 50% or more. This is one part of a sample in which strong results are shown more often than they occur.

The subject of the experiment is Plasmodium berghei. Nature of the experiment: Screen against P. berghei liver stage (PbLuc), transformed with Luciferase, at 10uM. It counts as functional, HepG2. The conditions noted are these: tested at 10 uM.
With `O=C(CCn1ccc2ccccc21)N1CCC(Nc2cccnc2)CC1`, the INHIBITION came out at -22.4%.

For `CNc1cc(N2CCCC2CNCc2ccc(C)o2)ncn1` (centres undefined), the INHIBITION worked out at -0.448%.

In the case of `CC(C)Nc1nc(O)cc(C2CC(=O)N(Cc3ccccc3)C2)n1` (centres undefined), the INHIBITION was 18.3%. For the molecule `CCc1noc(C(C)N(C)Cc2cc(Br)ccc2OC)n1` (centres undefined), the INHIBITION worked out at 51.5%. For `CC(C)(C)c1ncc(S(C)(=O)=O)c(C2CCCNC2)n1` (centres undefined) the value was 25.3%; for `O=C(Cn1cncn1)NCC1(O)CCCc2ccccc21` (centres undefined), 10.9%; for `CC(C)c1n[nH]c(C2CN(C(=O)c3cc4c(s3)CCC4)CCO2)n1` (centres undefined), 52.3%. For `Cc1cc(C)n(CC2CCCCN2C(=O)c2ccc3nncn3c2)n1` (centres undefined) the value was 5.97%; for `COc1c(C2CCCN2Cc2nccn2C)c(C)nn1C` (centres undefined), 22.8%. As for `Cc1cnn(CC2CN(Cc3nc(-c4ccccn4)no3)CCO2)c1` (centres undefined), the figure is 21.6%; as for `Cc1c(C(=O)N2CCC3(CCC(=O)N(CCN(C)C)C3)CC2)ccn1C`, 34%. As for `Cc1ccc(CN2C[C@@H]3CC[C@H]2CN(Cc2[nH]cnc2C)C3)o1`, the INHIBITION is 24.9%. As for `CN1CCO[C@H]2CN(C(=O)c3ccoc3)C[C@H]21`, the figure is 54.4%.

For `CC1CCCN(Cc2ccc(C(N)=O)cc2)C1` (centres undefined), the INHIBITION is 50.5%. As for `CCCS(=O)(=O)NC1CCc2c(ccc(=O)n2CC2CC2)C1` (centres undefined), the figure is 43.9%; as for `Cn1ncc2c1C(COCC1CC1)CN(S(C)(=O)=O)C2` (centres undefined), 33.4%. As for `COCCNCc1cc2c(C)cc(C)cc2n2c(=O)n(C)nc12`, the figure is 48.6%. Take `Cn1c2ncccc2c(=O)n1CC(=O)NCCC1=CCCCC1`: the INHIBITION was found to be 66.8%.

For `Cc1noc(C)c1CN(C)C(=O)c1ccc(O)nc1`, the INHIBITION is 25.1%.

Regarding `Cc1cnccc1N1CCCN(C(=O)CCCn2ccnc2C)CC1`, the INHIBITION is -2.48%. Turning to `O=C(CCOc1cccc(Cl)c1)N1CCN(c2cnccn2)CC1`, the INHIBITION came to -8.11%.

In the case of `O=C(NCc1ccco1)[C@H]1C[C@H]2OCC[C@H]2N(C(=O)c2ccncc2)C1`, the INHIBITION was -15.5%.

Regarding `CSCC(CCO)NC(=O)Nc1cccc(Br)c1` (centres undefined), the INHIBITION is given as -4.94%. Consider `O=c1[nH]nc2nc(N3CCSCC3)ccn12`, for which the INHIBITION was 9.96%. On to `CC(=O)N1CCC(c2cc3c(ncn3C)c(-c3cnn(C)c3)n2)CC1`, for which the INHIBITION was found to be 33.4%. Regarding `Cc1nc(CCNC(C)c2ccc3c(c2)OCCCO3)cs1` (centres undefined), the INHIBITION was 10%. For `CCOC(C)c1noc(CN2CCN(c3ccncc3)CC2)n1` (centres undefined) the value was 81%. `CCc1c(C(=O)N2C[C@@H]3CC[C@H]2CN(c2cnccn2)C3)csc1C`: the INHIBITION was -59.5%.

As to `CC(C)NC(=O)[C@H]1C[C@H]2CN(C(=O)NCCc3ccccc3)C[C@@H]1O2`, the INHIBITION worked out at 5.67%. Take `NC(=O)C1CCN(C(=O)c2cccn2Cc2cccs2)CC1`: the INHIBITION is recorded as -12.1%. Regarding `Cc1ccc(N2CC3(COCCN(Cc4cnn(C)c4)C3)OCC2=O)s1` (centres undefined), the INHIBITION is given as 31.7%.

Take `C[C@H](CCO)NS(=O)(=O)c1ccc(Br)cn1`: the INHIBITION is on record as 21.7%. For the molecule `Cc1nn(C)c(C)c1C(=O)NCc1cc(N(C)C)nc2ccccc12`, the INHIBITION is -21.1%. For the molecule `O=C(NC1CCCc2nc(N3CCOCC3)ncc21)C1CCCC1` (centres undefined), the INHIBITION is listed as -5.71%. For `COCCC1(CNC(=O)Nc2ccnc(C)c2)CCCC1` the value was 57.4%; for `CCN(C)C(=O)CCN(C)Cc1cnc(C)s1`, 50.4%. As for `CCc1cccc2c(CC(=O)N(C)CCN(C)C)c(C)[nH]c12`, the figure is 47.9%; as for `CCc1nc(CN2CC(C(=O)OC)O[C@H](C)C2)cs1` (some centres undefined), 30.3%; as for `Cc1occc1C(=O)N1CCC2(CCN(Cc3cccs3)C2)CC1`, -33.9%. For `CCn1cc(CNc2ccc3nccnc3c2)cn1` the value was 18.8%; for `COc1ccc(CC2CN(C3CCSCC3)CCO2)cc1` (centres undefined), 35.4%. Regarding `Cc1nc2c(Nc3cccc(C#N)c3)nc(N)nc2n1C`, the INHIBITION stood at -42.8%. For `COc1cccc(OC2CN(C(=O)Cn3nc4ccccc4n3)C2)c1` the value was 28.7%; for `Cc1cc(C)cc(C(C)NC(=O)c2ccc(CS(C)(=O)=O)o2)c1` (centres undefined), 54.3%.

Take `COc1ccc(CN(Cc2cnc(N)nc2)CC2CCCO2)c(OC)c1` (centres undefined): the INHIBITION was 23.2%. As for `Cc1nc(O)cc(CN2C[C@H](NC(=O)C3CCCC3)[C@@H](C3CC3)C2)n1`, the figure is -69.6%; as for `Cc1ccc(CN2CCc3ncnc(-c4ccoc4)c3CC2)o1`, -8.28%; as for `Cc1nn(C)c(C)c1S(=O)(=O)NCCn1ccc(-c2cccs2)n1`, 63.1%.

Turning to `CNC(=O)CCc1cc(C2CCCCN2C(C)C)nc(C)n1` (centres undefined), the INHIBITION is reported as 15.1%. As for `CC(C)n1c2ccccc2c2c1cc(C(=O)N(C)C)n2C(=O)N(C)C`, the INHIBITION turned out to be 47.5%.

On to `CCN(CC)C(CNS(=O)(=O)c1ccc(C(N)=O)cc1)c1ccco1` (centres undefined), for which the INHIBITION is recorded as 54.3%. For `NC(=O)c1csc(N2C[C@@H](CN3CCCCC3)[C@@H](CO)C2)n1` the value was 14.45%. As for `Cc1cc(C[C@@H]2COC[C@H]2NCc2ccc(C(C)C)cc2)on1`, the figure is 28%; as for `CC(=O)N1CC2(CCNCC2)c2cc(C)ccc21`, 7.77%.
